For 40 compounds, growth inhibition results are on record in PubChem BioAssay (NCI).

The panel holds about 79,000 compounds, 15% with a hit somewhere; the sample as a whole holds those more often. Values without a mark were called inactive. Calls of active or inactive are those of the source. Cut-off read from the data, not from the text of the source: active = growth inhibition above about 70%; inactive = the rest.

One assay in a line: NCI Yeast Anticancer Drug Screen. Data for the rad50 strain (AID 155).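 Note: 0% = growth of vehicle-only cultures of the same strain.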 The conditions noted are these: S. cerevisiae rad50 strain growth inhibition; at 50.0 µM (retest, dose inferred, filed as 5.0); active compounds read high. The method, boiled down:
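Vehicle-treated cultures provide the reference for the growth inhibition reported for compound-exposed, repair-deficient yeast.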
Consider `COc1ccc(N=N/N=c2\sc3cc(Cl)ccc3n2C)cc1`, for which the growth inhibition is 57%.

With `O=c1ccc2nc3ccccc3ccc-2c1`, the growth inhibition is -139%.

As to `CC(=O)Nc1ccc(O)c(=O)cc1`, the growth inhibition was 96% (active).

Consider `CC(=O)Oc1c([N+](=O)[O-])cc(-c2ccccc2)cc1[N+](=O)[O-]`, for which the growth inhibition is 99% (active).

In the case of `Cc1cc(O)c(C)c(C)c1N=Nc1ccccc1`, the growth inhibition is -58%.

With `CCCCCCCC/C=C\CCCCCCCC(=O)O` (tested in a mixture with another compound), the growth inhibition is 97% (active).

On to `O=S(=O)(Nc1ccc(Cl)cc1)c1ccccc1`, for which the growth inhibition was 50%.

Regarding `COC(=O)[C@@]12OC[C@]34[C@H]([C@@H](O)[C@@H]1O)[C@@]1(C)CC(=O)C(O)=C(C)[C@@H]1C[C@H]3OC(=O)[C@H](OC(=O)C(Cc1ccccc1)NC(=O)OC(C)(C)C)[C@@H]24` (stereo not given in full), the growth inhibition was 73% (active).

Take `CSC(=S)n1nc(-c2cccs2)c(N=Nc2ccc(Cl)cc2)c1C(F)(F)F`: the growth inhibition is 63%.

Consider `CCN1C2=NCCN2S(=O)(=O)c2ccccc21`, for which the growth inhibition is 11%.

As to `CCCc1cc(-c2ccc(O)c(CCC)c2)ccc1O`, the growth inhibition is 99% (active).

Consider `O=[N+]([O-])c1ccc(-c2cccc(Cl)c2)c([N+](=O)[O-])c1`, for which the growth inhibition is 98% (active).

For the compound `COC(=O)Oc1nn(C(=O)OC)c(=O)c2ccccc12`, the growth inhibition is 87% (active).

`Cc1n(CC(C)C)c2c([n+]1CC(=O)c1ccc([N+](=O)[O-])cc1)C(=O)c1ccccc1C2=O`: the growth inhibition was 92% (active).

On to `O=C(c1ccccc1)C1C(c2ccccc2)OP(c2ccccc2)(c2ccccc2)(c2ccccc2)C1c1ccccc1` (stereo not given), for which the growth inhibition was 99% (active).

In the case of `Cc1nc2c(cnn2-c2ccccc2)c(=O)o1`, the growth inhibition was -140%.

Take `CCOC(=O)C(=O)Nc1nc2c(s1)C(=O)c1ccccc1C2=O`: the growth inhibition was 96% (active).

Consider `O=C(CCl)OCC(=O)c1ccc(-c2ccccc2)cc1`, for which the growth inhibition is 97% (active).

For the compound `ICCCCCCCCCC[n+]1ccc2ccccc2c1`, the growth inhibition is 98% (active).

For `CCC(C)OC(=O)Nc1cccc(Cl)c1` (stereo not given), the growth inhibition is 61%.

On to `COc1ccccc1CN1CCCN(Cc2ccccc2OC)C1c1ccccc1F`, for which the growth inhibition was -2%.

Turning to `ON=C(CC(O)(C(F)(F)Cl)C(F)(F)Cl)CC(O)(C(F)(F)Cl)C(F)(F)Cl`, the growth inhibition was 99% (active).

As for `COC(=O)Cn1/c(=N\N=C(/C)c2ccc(C)cc2)sc2ccccc21`, the growth inhibition is 7%.

In the case of `CCN(CC)CCOc1ccc(NC(=S)Nc2ccc(OCC(C)C)cc2)cc1`, the growth inhibition was 54%.

As to `CCCCCCCCCCNC(=O)CBr`, the growth inhibition was 99% (active).

As for `CN(C)c1ccc(N=Nc2ccc(/C=C3\CCOC3=O)cc2)cc1`, the growth inhibition was 4%.

Regarding `CCc1cccc(CC)c1NC(=O)C1=C(C)NC(C)=C(C(=O)Nc2c(CC)cccc2CC)C1c1ccc2c(c1)OCO2`, the growth inhibition was 54%.

`Nc1cc2[nH]c(=O)c3cc(Cl)ccc3c2cc1Cl`: the growth inhibition is 94% (active).

Turning to `COc1ccc(OC(C)=O)c2c1CCC=CC2=O`, the growth inhibition was 93% (active).

`COc1ccc(-c2n[nH]c(C(F)(F)F)c2N=NN(C)C)cc1OC`: the growth inhibition was 98% (active).

Take `CCC(=NCCCCCCN=C(CC)c1cc(C)cc([N+](=O)[O-])c1O)c1cc(C)cc([N+](=O)[O-])c1O.[Fe]`: the growth inhibition was 46%.

As to `COc1ccc(CN2CCCN(Cc3ccc(OC)cc3)C2Cc2cc(Cl)ccc2OC)cc1`, the growth inhibition is 58%.

As for `Cc1cc(Cc2ccc(Cl)cc2)ccc1O`, the growth inhibition was 99% (active).

Take `CNCCN[C@@H]1c2cc3c(cc2[C@@H](c2cc(OC)c(O)c(OC)c2)[C@H]2C(=O)OC[C@@H]21)OCO3`: the growth inhibition was 97% (active).

In the case of `Cc1cc(NC(=S)SC(C)C)ccc1Br`, the growth inhibition is 99% (active).

In the case of `CC1CC2(C)ON=C(c3ccccc3)N2c2ccccc2S1` (stereo not given), the growth inhibition was 98% (active).

As to `O=C(Cc1ccccc1)OC(C(=O)c1ccccc1)c1ccccc1` (stereo not given), the growth inhibition is 94% (active).

As for `Nc1ccc2ccccc2c1N=Nc1ccccc1`, the growth inhibition was 97% (active).

Turning to `Clc1ccc(C(c2ccc(Cl)cc2)c2cncnc2)cc1`, the growth inhibition was 96% (active).

Take `OC(C(=Nc1ccccc1)c1ccccc1)c1ccccc1` (stereo not given): the growth inhibition is 96% (active).

The same assay, now with this note: S. cerevisiae rad50 strain growth inhibition; at 50.0 µM; active compounds read high.
On to `COc1ccc(N=N/N=c2\sc3cc(Cl)ccc3n2C)cc1`, for which the growth inhibition was 36.9%.

Regarding `O=c1ccc2nc3ccccc3ccc-2c1`, the growth inhibition is 23%.

In the case of `CC(=O)Nc1ccc(O)c(=O)cc1`, the growth inhibition was 90.6% (active).

As for `CC(=O)Oc1c([N+](=O)[O-])cc(-c2ccccc2)cc1[N+](=O)[O-]`, the growth inhibition is 78.2% (active).

With `Cc1cc(O)c(C)c(C)c1N=Nc1ccccc1`, the growth inhibition is 56.4%.

Regarding `CCCCCCCC/C=C\CCCCCCCC(=O)O` (tested in a mixture with another compound), the growth inhibition is 96.2% (active).

Turning to `O=S(=O)(Nc1ccc(Cl)cc1)c1ccccc1`, the growth inhibition is 76.5% (active).

`COC(=O)[C@@]12OC[C@]34[C@H]([C@@H](O)[C@@H]1O)[C@@]1(C)CC(=O)C(O)=C(C)[C@@H]1C[C@H]3OC(=O)[C@H](OC(=O)C(Cc1ccccc1)NC(=O)OC(C)(C)C)[C@@H]24` (stereo not given in full): the growth inhibition is 85.8% (active).

For the compound `CSC(=S)n1nc(-c2cccs2)c(N=Nc2ccc(Cl)cc2)c1C(F)(F)F`, the growth inhibition is 83.8% (active).

On to `CCN1C2=NCCN2S(=O)(=O)c2ccccc21`, for which the growth inhibition was -14.4%.

`CCCc1cc(-c2ccc(O)c(CCC)c2)ccc1O`: the growth inhibition was 99.6% (active).

As to `O=[N+]([O-])c1ccc(-c2cccc(Cl)c2)c([N+](=O)[O-])c1`, the growth inhibition was 99.3% (active).

Consider `COC(=O)Oc1nn(C(=O)OC)c(=O)c2ccccc12`, for which the growth inhibition is 90.9% (active).

On to `Cc1n(CC(C)C)c2c([n+]1CC(=O)c1ccc([N+](=O)[O-])cc1)C(=O)c1ccccc1C2=O`, for which the growth inhibition was 88.2% (active).

Turning to `O=C(c1ccccc1)C1C(c2ccccc2)OP(c2ccccc2)(c2ccccc2)(c2ccccc2)C1c1ccccc1` (stereo not given), the growth inhibition was 99.7% (active).

As for `Cc1nc2c(cnn2-c2ccccc2)c(=O)o1`, the growth inhibition is 28.3%.

With `CCOC(=O)C(=O)Nc1nc2c(s1)C(=O)c1ccccc1C2=O`, the growth inhibition was 98.5% (active).

For `O=C(CCl)OCC(=O)c1ccc(-c2ccccc2)cc1`, the growth inhibition is 10.2%.

`ICCCCCCCCCC[n+]1ccc2ccccc2c1`: the growth inhibition was 88.9% (active).

`CCC(C)OC(=O)Nc1cccc(Cl)c1` (stereo not given): the growth inhibition is 83.4% (active).

For `COc1ccccc1CN1CCCN(Cc2ccccc2OC)C1c1ccccc1F`, the growth inhibition was 55.9%.

As for `ON=C(CC(O)(C(F)(F)Cl)C(F)(F)Cl)CC(O)(C(F)(F)Cl)C(F)(F)Cl`, the growth inhibition is 99.7% (active).

Take `COC(=O)Cn1/c(=N\N=C(/C)c2ccc(C)cc2)sc2ccccc21`: the growth inhibition was 35%.

With `CCN(CC)CCOc1ccc(NC(=S)Nc2ccc(OCC(C)C)cc2)cc1`, the growth inhibition is 66.1%.

Consider `CCCCCCCCCCNC(=O)CBr`, for which the growth inhibition is 83.7% (active).

Take `CN(C)c1ccc(N=Nc2ccc(/C=C3\CCOC3=O)cc2)cc1`: the growth inhibition is -3.65%.

For the compound `CCc1cccc(CC)c1NC(=O)C1=C(C)NC(C)=C(C(=O)Nc2c(CC)cccc2CC)C1c1ccc2c(c1)OCO2`, the growth inhibition was 91.9% (active).

`Nc1cc2[nH]c(=O)c3cc(Cl)ccc3c2cc1Cl`: the growth inhibition was 89.8% (active).

In the case of `COc1ccc(OC(C)=O)c2c1CCC=CC2=O`, the growth inhibition was 41.9%.

For `COc1ccc(-c2n[nH]c(C(F)(F)F)c2N=NN(C)C)cc1OC`, the growth inhibition is 98.9% (active).

Consider `CCC(=NCCCCCCN=C(CC)c1cc(C)cc([N+](=O)[O-])c1O)c1cc(C)cc([N+](=O)[O-])c1O.[Fe]`, for which the growth inhibition is 80.9% (active).

For the compound `COc1ccc(CN2CCCN(Cc3ccc(OC)cc3)C2Cc2cc(Cl)ccc2OC)cc1`, the growth inhibition is 82.4% (active).

With `Cc1cc(Cc2ccc(Cl)cc2)ccc1O`, the growth inhibition is 56.4%.

On to `CNCCN[C@@H]1c2cc3c(cc2[C@@H](c2cc(OC)c(O)c(OC)c2)[C@H]2C(=O)OC[C@@H]21)OCO3`, for which the growth inhibition was 78.8% (active).

`Cc1cc(NC(=S)SC(C)C)ccc1Br`: the growth inhibition was 99.5% (active).

Turning to `CC1CC2(C)ON=C(c3ccccc3)N2c2ccccc2S1` (stereo not given), the growth inhibition is 87.7% (active).

`O=C(Cc1ccccc1)OC(C(=O)c1ccccc1)c1ccccc1` (stereo not given): the growth inhibition is -15.7%.

As to `Nc1ccc2ccccc2c1N=Nc1ccccc1`, the growth inhibition is 98.3% (active).

For the compound `Clc1ccc(C(c2ccc(Cl)cc2)c2cncnc2)cc1`, the growth inhibition was 89.8% (active).

Turning to `OC(C(=Nc1ccccc1)c1ccccc1)c1ccccc1` (stereo not given), the growth inhibition is 98.7% (active).
